Bioassay records as filed in PubChem BioAssay.
TSHR antagonist – human thyrotropin receptor antagonism; P16473; TSHR-expressing cells, TSH-stimulated cAMP HTRF, 2 h; stronger effect = lower value; activity change, negative = inhibition, % at 11.5 µM; hit rate 0.2% among 330,000;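 active = activity change below a set negative limit, meaning inhibition stronger than a set level, cut at about -70% in these data; inconclusive = activity change between two set negative limits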
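Freshly harvested TSHR cells receive pin-tooled compound, then EC80 TSH at 4nM final. After 2 hours at 37 deg C, antibody in lysis buffer and cAMP-d2 are added; 30 minutes at ambient temperature precede the HTRF read.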
gsp agonist – gsp mutant agonism | gsp mutant cells, cAMP HTRF, 30 min | Potency, µM (series often up to 76.9 µM), most hits filed as activators | hit rate 0.13% among 340,000 | AID 624287; active = well fitted activation curve with a large enough effect; inconclusive = small, poorly fitted or top-dose-only effect, or another doubt; inactive = no such curve, though single readings can be large or run the other way; cell line not stated here;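 note: phosphodiesterase inhibitor Ro 20-1724 added with compounds to block cAMP breakdown; nearly all actives have a fitted effect of over 60% in size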
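Cells stably selected in G418 were plated at 2000/well, grown 16-24 hr, then given compounds in DMSO with the PDE inhibitor […] (300 uM solution added) for 30 min at 37C; cAMP was read by HTRF.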
S-ASM inh – human S-ASM enzyme inhibition; P17405; placental ASM, HMU-PC fluorogenic substrate, 60 min; Potency, µM (series often up to 57.5 µM), actives largely listed as inhibitors; hit rate 0.006% among 340,000; AID 504937; active = well fitted inhibition curve with a large enough effect; inconclusive = small, poorly fitted or top-dose-only effect; inactive = no such curve, though single readings can be large or run the other way
Target sequence (P17405 47-631 limits assumed): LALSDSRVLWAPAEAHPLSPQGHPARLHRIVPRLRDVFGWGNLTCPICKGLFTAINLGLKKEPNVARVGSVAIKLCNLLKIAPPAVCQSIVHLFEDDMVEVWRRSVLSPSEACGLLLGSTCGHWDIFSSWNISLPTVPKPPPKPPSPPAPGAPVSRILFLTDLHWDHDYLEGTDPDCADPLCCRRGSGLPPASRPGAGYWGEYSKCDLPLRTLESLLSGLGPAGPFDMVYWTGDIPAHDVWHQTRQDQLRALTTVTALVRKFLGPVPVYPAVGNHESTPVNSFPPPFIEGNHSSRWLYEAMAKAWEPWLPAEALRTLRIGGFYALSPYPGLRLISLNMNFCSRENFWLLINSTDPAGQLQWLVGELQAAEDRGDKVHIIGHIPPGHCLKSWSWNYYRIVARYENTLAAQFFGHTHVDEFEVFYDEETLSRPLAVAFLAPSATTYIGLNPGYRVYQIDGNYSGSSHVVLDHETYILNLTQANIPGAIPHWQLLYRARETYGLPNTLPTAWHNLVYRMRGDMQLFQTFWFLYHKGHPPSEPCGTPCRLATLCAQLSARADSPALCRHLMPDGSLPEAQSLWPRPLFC
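Fluorescence read-out (Ex 386 nm, Em 447 nm) after stopping the reaction at pH 10. Enzyme: ASM from human placenta; substrate HMU-PC0, 9 uM final; 60 min, 37 °C. Compound preincubation 10 min, ambient temperature.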
gsp antag – antagonizes gsp, the McCune-Albright syndrome mutation; AID 624288; hit rate 0.4% among 340,000; Potency, µM (titrated, usually from 76.9 µM), actives largely listed as inhibitors; gsp-mutant cells, cAMP HTRF, 30 min; calls by dose curve; cell line not stated here;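 note: intracellular cAMP measured with PDE inhibitor Ro 20-1724 present during compound exposure; nearly all actives have a fitted effect of over 65% in size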
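G418-selected cells were plated in DMEM/10% FBS for 16-24 h at 37C, then treated with compounds plus the PDE inhibitor […] (300 uM solution added) for 30 min at 37C. Intracellular cAMP was measured by HTRF after 30 min lysis at room temperature.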
Of the large screens only hits and unclear results are named; the others gave an inactive call. Hits are enriched below; roughly 0.63% of the tested compounds scored in any of these assays.

CCCCNc1c(-c2cccc(-c3cc(C(C)=O)cs3)c2)nc2cc(C)ccn12	gsp antag 32µM
CCS(=O)(=O)c1nc(S(=O)(=O)c2ccc(Cl)cc2)c(N2CCCC2)s1	gsp agonist 13µM
CCOC(=O)c1cc(-c2ccc(OC)cc2)nn1-c1ccc(C(=O)O)cc1	gsp antag 35.5µM
CC(=O)N1CCCc2cc(S(=O)(=O)N3CCCC(C(=O)N4CCN(c5ccccc5)CC4)C3)ccc21 (stereo unspecified)	gsp antag 35µM
COc1cccc(CNC(=O)CN2C(=O)CSc3ccc(S(=O)(=O)N4CCOCC4)cc32)c1	TSHR antagonist -140, gsp agonist inconclusive
COc1cc(NS(=O)(=O)c2ccc(NC(C)=O)cc2)nc(OC)n1	none
O=S(=O)(Nc1ccc(N=Nc2ccc(O)c3ccccc23)cc1)c1ccccc1	S-ASM inh inconclusive, gsp antag inconclusive
COc1ccc(OCC(=O)N2CCN(c3nnc(-c4ccc(C)cc4)c4ccccc34)CC2)cc1	gsp antag 28.2µM
O=C(NC1CCCC1)c1cc(COc2ccc3ncccc3c2)on1	none
COc1ccc(N(CC(=O)NC2CCS(=O)(=O)C2)S(=O)(=O)c2ccc(Cl)c(Cl)c2)cc1 (stereo unspecified)	none
O=C(c1ccc2nc(-c3ccco3)c(-c3ccco3)nc2c1)N1CCN(c2ccccc2)CC1	none
O=C(OCCCc1cc2ccccc2c(=O)o1)c1ccccc1C(F)(F)F	none (no result: gsp agonist)
CN1CCN(c2nc3c(c(=O)n(C)c(=O)n3C)n2Cc2cccc3ccccc23)CC1	gsp agonist 25.1µM
COc1ccc2sc(-c3ccc(S(C)(=O)=O)cc3)c(C#CCO)c2c1	TSHR antagonist -78
O=C(COc1ccccc1[N+](=O)[O-])N1CCN(S(=O)(=O)c2ccccc2)CC1	none
Cc1cccc(NC(=O)C2=C(O)c3ccccc3N(C)S2(=O)=O)c1	gsp antag 25.1µM
CCOC(=O)N1CCN(C(=O)CSCC(=O)Nc2nc(-c3cccs3)cs2)CC1	gsp antag inconclusive
O=C(NCc1cc([N+](=O)[O-])ccc1O)c1cc(-c2ccncc2)nc2ccccc12	gsp agonist inconclusive, gsp antag 40µM
NC(=O)c1cc(S(=O)(=O)NCc2ccc(F)cc2)cs1	TSHR antagonist -132, gsp agonist inconclusive
Cc1ccc(NC(=O)C2CCN(S(=O)(=O)c3ccc4ccccc4c3)CC2)nc1	none
C/C(=N\Nc1cc(C)nc(-c2ccccc2O)n1)c1ccccc1O	S-ASM inh inconclusive, gsp antag 45µM
CCOc1ccccc1NC(=O)c1nc(S(=O)(=O)Cc2ccccc2)ncc1Cl	TSHR antagonist -75
Cc1ccc(-c2nc3ncccc3o2)cc1NC(=O)C(C)(C)C	none
Cc1ccc(SCc2c(C(=O)N/N=C/c3ccoc3)nnn2-c2nonc2N)cc1	gsp antag 32µM
O=S(=O)(Nc1cccc(-c2ccc(N3CCCCCC3)nn2)c1)c1ccccc1F	gsp antag inconclusive
Cc1ccc2nc(SCCCCOc3ccccc3)[nH]c2c1	gsp antag 40µM
CNC(=O)c1cc(Nc2nnc(-c3ccc(O)cc3)c3ccccc23)ccc1OC	none
CC(=O)Nc1ccc(S(=O)(=O)NC(C)C(=O)OCC(=O)Nc2ccc(F)cc2Cl)cc1 (stereo unspecified)	none (no result: TSHR antagonist, S-ASM inh, gsp antag)
CC1CCN(CCCNC(=O)CN2C(=O)CSc3ccc(S(=O)(=O)N4CCOCC4)cc32)CC1	TSHR antagonist -89
CCC(NC(=O)CCl)c1ccc(C)cc1 (stereo unspecified)	none
Cc1ccccc1C(=O)N1CCC(C(=O)Nc2nc3ccc(F)cc3s2)CC1	gsp antag 40µM
Cc1cccc(-c2nnc(SCC(=O)c3ccc(O)cc3O)n2C)c1	S-ASM inh inconclusive, gsp antag inconclusive
O=C(COC(=O)CNC(=O)c1ccc(-c2ccccc2)cc1)NCc1ccco1	none
C[C@H](NC(=O)c1nc[nH]c1C(=O)NCc1ccccc1)C(=O)OCc1ccccc1	gsp antag 11µM
CCCCCCSc1cc(-c2nc3cc(C)ccn3c2NCCCC)ccc1OC	none (no result: gsp agonist)
CN1CCN(CC(=O)c2ccccc2F)CC1	none
O=C(O)c1c(Cl)cccc1Nc1ccccc1	gsp antag inconclusive (no result: TSHR antagonist)
CCN(C(=O)CN1C(=O)COc2ccc(S(=O)(=O)N3CCOCC3)cc21)c1ccc(OC)cc1	TSHR antagonist -140
COc1ccc(OC)c2[nH]c(=O)c(CCNC(=O)c3ccc(S(=O)(=O)N4CCCCC4)cc3)cc12	none
